# Assay results taken from article PMC5700166.
# How the values were obtained:
# Assay in all cases: protein-binding microarray (PBM); PBM: ~300 nM protein, 6 mM HEPES pH 7.8, 80 mM KCl, 0.5 mM EDTA, 0.5 mM EGTA, 6% glycerol, 35 ng/ul poly-dIdC, 1% milk, 1 h, room temperature; Ap Aiptasia and Nv Nematostella (sea anemones) / Co Capsaspora / Aq Amphimedon (sponge) / Dm Drosophila / Hu human; RHD is the Rel homology domain; high values mean tight binding
# Settings in all cases: dsDNA, one strand shown
# GST-Ap-NF-kB RHD = target: T1, GST-Ap-NF-kB RHD (Exaiptasia pallida (Aiptasia), UniProt A0A913YAJ5 2-422)
# T1 sequence: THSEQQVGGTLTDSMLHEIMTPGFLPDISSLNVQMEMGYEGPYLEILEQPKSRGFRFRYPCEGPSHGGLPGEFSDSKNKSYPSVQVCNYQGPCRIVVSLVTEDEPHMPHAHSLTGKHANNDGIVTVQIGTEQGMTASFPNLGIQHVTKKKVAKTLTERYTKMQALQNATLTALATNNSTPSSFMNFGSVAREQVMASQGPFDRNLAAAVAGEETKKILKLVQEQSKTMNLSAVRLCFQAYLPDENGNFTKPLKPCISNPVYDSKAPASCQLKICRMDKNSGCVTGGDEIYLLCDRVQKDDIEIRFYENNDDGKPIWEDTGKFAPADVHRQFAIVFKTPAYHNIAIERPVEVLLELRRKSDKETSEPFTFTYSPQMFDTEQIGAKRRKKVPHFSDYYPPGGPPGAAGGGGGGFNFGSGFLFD
# [1] = target: T2, GST-Nv-NF-kB (Cys allele) (Nematostella vectensis, UniProt E5G601 2-411)
# T2 sequence: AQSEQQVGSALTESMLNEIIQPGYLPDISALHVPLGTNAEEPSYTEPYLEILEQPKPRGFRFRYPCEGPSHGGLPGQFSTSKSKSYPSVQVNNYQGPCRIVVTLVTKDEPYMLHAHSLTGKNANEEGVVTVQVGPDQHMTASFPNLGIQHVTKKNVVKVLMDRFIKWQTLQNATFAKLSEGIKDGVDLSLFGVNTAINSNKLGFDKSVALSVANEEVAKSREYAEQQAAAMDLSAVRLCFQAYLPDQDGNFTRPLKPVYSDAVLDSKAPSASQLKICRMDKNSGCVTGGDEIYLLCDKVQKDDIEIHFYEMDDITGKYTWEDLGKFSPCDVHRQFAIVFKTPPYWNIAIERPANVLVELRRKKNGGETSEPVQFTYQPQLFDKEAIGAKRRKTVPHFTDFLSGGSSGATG
# GST-Co-NF-kB = target: T3, GST-Co-NF-kB (Capsaspora owczarzaki, UniProt F1ARL5 200-546)
# T3 sequence: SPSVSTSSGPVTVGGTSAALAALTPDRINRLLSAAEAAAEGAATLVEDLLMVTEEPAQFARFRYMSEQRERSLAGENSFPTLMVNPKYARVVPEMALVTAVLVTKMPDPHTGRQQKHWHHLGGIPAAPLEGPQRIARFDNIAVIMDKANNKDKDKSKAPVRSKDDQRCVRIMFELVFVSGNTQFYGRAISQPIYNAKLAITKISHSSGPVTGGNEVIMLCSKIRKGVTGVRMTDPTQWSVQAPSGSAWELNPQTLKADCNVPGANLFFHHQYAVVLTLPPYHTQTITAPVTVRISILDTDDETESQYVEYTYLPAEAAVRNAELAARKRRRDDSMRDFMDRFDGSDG
# GST-Aq-NF-kB = target: T4, GST-Aq-NF-kB (Amphimedon queenslandica, UniProt A9Y5G7 2-389)
# T4 sequence: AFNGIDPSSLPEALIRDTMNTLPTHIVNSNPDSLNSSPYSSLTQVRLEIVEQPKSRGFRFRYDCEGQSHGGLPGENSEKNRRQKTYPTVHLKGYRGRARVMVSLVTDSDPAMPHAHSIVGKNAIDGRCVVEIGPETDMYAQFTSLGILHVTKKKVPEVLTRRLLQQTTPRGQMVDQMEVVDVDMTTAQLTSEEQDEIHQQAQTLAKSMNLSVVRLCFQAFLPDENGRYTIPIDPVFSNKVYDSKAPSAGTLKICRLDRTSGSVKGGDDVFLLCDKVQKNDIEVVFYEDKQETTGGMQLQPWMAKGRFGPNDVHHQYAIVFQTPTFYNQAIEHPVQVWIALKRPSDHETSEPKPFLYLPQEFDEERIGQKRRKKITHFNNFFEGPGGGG
Sequence,binding signal (GST-Ap-NF-kB RHD) [z-score],binding signal [1] [z-score],binding signal (GST-Co-NF-kB) [z-score],binding signal (GST-Aq-NF-kB) [z-score]
CCGATTAACATCAGGGACAAAAATGATGTTAATCGGGTCTTGATTCGCTTGACGCTGCTG,2,3.15,2.39,2.39
CCGATTAACATCAGGGAAAAGAATGATGTTAATCGGGTCTTGATTCGCTTGACGCTGCTG,2.43,4.22,2.97,3.22
CCGATTAACATCATCTGGGAAAATGATGTTAATCGGGTCTTGATTCGCTTGACGCTGCTG,1.33,2.91,3.73,1.45
CCGATTAACATCATGGAGGGAGGTGATGTTAATCGGGTCTTGATTCGCTTGACGCTGCTG,1.29,1.62,1.14,1.34
CCGATTAACATCACTTTCCCAAATGATGTTAATCGGGTCTTGATTCGCTTGACGCTGCTG,1.27,2.64,2.28,1.54
CCGATTAACATCAGGAGTCTCCCTGATGTTAATCGGGTCTTGATTCGCTTGACGCTGCTG,1.69,2.44,2.17,5.28
CCGATTAACATCAGGGAAAGGAATGATGTTAATCGGGTCTTGATTCGCTTGACGCTGCTG,1.83,3.07,1.48,2.97
CCGATTAACATCAATCGGGAAATTGATGTTAATCGGGTCTTGATTCGCTTGACGCTGCTG,1.3,3.45,2.19,2.1
CCGATTAACATCAGGGAAAGGTATGATGTTAATCGGGTCTTGATTCGCTTGACGCTGCTG,2.16,3.44,2.67,3.59
CCGATTAACATCAGGGAATTAGATGATGTTAATCGGGTCTTGATTCGCTTGACGCTGCTG,1.83,3.48,2.41,3.43
CCGATTAACATCAGGGAAAAGGATGATGTTAATCGGGTCTTGATTCGCTTGACGCTGCTG,1.79,3.4,2.73,2.41
CCGATTAACATCACATCTTTCCCTGATGTTAATCGGGTCTTGATTCGCTTGACGCTGCTG,2.24,3.96,3.84,4.25
CCGATTAACATCACGGTGGGAAATGATGTTAATCGGGTCTTGATTCGCTTGACGCTGCTG,2.05,2.39,2.77,1.94
CCGATTAACATCAAACAGGGAAATGATGTTAATCGGGTCTTGATTCGCTTGACGCTGCTG,2.71,4.69,2.47,3.23
CCGATTAACATCAGCTCCCCCCCTGATGTTAATCGGGTCTTGATTCGCTTGACGCTGCTG,5.26,3.87,5.77,3.99
CCGATTAACATCATGGGAAGGTTTGATGTTAATCGGGTCTTGATTCGCTTGACGCTGCTG,1.34,1.55,2.28,1.66
CCGATTAACATCAAATCGGGAAATGATGTTAATCGGGTCTTGATTCGCTTGACGCTGCTG,1.42,3.49,2,1.61
